A number with no mark means an inactive call. Active and inactive are the calls of the source. Rule as the data show it, unless noted: active = inhibition above about 30%; inactive = the rest.
How the values were obtained:
[1] = target: Nuclear receptor coactivator 3 (Homo sapiens) (UniProt Q9Y6Q9); assay: NCOA3 GAL4-fusion reporter inhibition – cell-based, luminescence, quadruplicate, confirmation (AID 588792;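 active = mean inhibition over 43.08%, the solvent-only control mean plus 3 SD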;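 also: 0% = DMSO treated cells and 100% = gossypol at 36 µM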); details: HEK293 GAL4-SRC3 luciferase reporter, at 3.6 µM, stronger effect = higher value
Nuclear receptor coactivator 3 (Homo sapiens), sequence (Q9Y6Q9 whole entry, looked up, the tested form may be a part): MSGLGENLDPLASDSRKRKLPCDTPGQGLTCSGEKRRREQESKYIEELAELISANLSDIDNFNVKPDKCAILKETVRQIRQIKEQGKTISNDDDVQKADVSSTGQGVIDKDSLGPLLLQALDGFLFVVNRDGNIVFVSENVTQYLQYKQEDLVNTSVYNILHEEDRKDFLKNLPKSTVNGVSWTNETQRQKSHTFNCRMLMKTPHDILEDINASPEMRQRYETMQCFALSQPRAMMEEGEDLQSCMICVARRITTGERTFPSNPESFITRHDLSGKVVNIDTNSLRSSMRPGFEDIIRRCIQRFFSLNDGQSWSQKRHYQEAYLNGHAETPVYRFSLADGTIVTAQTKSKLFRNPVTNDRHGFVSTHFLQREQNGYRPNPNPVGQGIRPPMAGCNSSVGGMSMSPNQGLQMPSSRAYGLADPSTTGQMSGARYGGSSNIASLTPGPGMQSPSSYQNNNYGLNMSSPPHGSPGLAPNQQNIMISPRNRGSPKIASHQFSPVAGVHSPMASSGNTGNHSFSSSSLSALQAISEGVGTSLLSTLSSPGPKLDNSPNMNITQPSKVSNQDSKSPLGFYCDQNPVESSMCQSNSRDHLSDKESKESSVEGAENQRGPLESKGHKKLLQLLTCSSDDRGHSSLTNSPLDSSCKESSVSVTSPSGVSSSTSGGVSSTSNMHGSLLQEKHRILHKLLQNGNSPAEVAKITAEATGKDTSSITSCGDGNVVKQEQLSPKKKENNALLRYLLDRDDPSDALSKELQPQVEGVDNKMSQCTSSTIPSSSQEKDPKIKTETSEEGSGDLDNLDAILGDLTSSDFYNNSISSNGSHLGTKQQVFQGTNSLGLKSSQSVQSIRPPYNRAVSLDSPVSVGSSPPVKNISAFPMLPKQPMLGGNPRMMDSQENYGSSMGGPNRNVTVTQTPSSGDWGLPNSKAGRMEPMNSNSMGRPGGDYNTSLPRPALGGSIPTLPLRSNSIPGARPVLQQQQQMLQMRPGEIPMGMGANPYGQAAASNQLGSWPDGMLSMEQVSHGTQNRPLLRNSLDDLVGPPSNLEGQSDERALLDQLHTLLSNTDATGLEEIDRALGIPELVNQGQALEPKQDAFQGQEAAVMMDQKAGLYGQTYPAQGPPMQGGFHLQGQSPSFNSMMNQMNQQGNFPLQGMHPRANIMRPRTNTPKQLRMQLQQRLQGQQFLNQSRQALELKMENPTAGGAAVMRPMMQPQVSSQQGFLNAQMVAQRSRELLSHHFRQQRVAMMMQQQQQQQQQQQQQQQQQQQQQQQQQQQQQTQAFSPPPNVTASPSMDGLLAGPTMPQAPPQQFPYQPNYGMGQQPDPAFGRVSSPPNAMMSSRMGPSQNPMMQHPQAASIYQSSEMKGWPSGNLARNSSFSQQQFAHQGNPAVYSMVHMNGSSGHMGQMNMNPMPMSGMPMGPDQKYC

[2] = test system: transactivating tegument protein VP16 (Human herpesvirus 1), Gal4-VP16 luciferase reporter; assay: repression of VP16-driven luciferase reporter – cell-based, luminescence, high throughput, counter-screen for SRC3 inhibitor project (AID 588794); details: mammalian cells, at 3.6 µM, stronger effect = higher value
[3] = target: Nuclear receptor coactivator 1 (Homo sapiens) (UniProt Q15788); assay: NCOA1 GAL4-fusion reporter inhibition – cell-based, luminescence, quadruplicate, confirmation (AID 588820;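 active = mean inhibition above 46.68%, the untreated control wells mean plus 3 SD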;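 also: 0% = DMSO wells and 100% = gossypol 36 µM treated wells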); details: HEK293 GAL4-SRC1 luciferase reporter, at 3.6 µM, stronger effect = higher value
[4] = repression of VP16-driven luciferase reporter – cell-based, luminescence, high throughput, counter-screen for SRC1 inhibitor project (AID 588824; in the data active = inhibition above about 25%); details: cell-based VP16 transactivation luciferase luminescence; at 3.6 µM; stronger effect = higher value
[5] = StAR promoter reporter inhibitors, counter-screen for LRH-1 inverse agonist project, cell-based, luminescence, high throughput (AID 651611; in the data active = inhibition above about 28%); details: StAR promoter luciferase reporter counterscreen, at 3.6 µM, stronger effect = higher value
[6] = target: Nuclear receptor subfamily 5 group A member 2 (Homo sapiens) (UniProt O00482); assay: NR5A2 activity suppression in reporter cells – cell-based, luminescence, confirmation (AID 651613; in the data active = inhibition above about 42%;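 also: HEK293T cells co-transfected with LRH-1 and StAR promoter luciferase reporter; 0% = vehicle wells and 100% = parental cells lacking receptor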); details: cell-based LRH-1 luciferase reporter, inverse agonism; at 3.6 µM; stronger effect = higher value
Nuclear receptor subfamily 5 group A member 2 (Homo sapiens), sequence (O00482 whole entry, looked up): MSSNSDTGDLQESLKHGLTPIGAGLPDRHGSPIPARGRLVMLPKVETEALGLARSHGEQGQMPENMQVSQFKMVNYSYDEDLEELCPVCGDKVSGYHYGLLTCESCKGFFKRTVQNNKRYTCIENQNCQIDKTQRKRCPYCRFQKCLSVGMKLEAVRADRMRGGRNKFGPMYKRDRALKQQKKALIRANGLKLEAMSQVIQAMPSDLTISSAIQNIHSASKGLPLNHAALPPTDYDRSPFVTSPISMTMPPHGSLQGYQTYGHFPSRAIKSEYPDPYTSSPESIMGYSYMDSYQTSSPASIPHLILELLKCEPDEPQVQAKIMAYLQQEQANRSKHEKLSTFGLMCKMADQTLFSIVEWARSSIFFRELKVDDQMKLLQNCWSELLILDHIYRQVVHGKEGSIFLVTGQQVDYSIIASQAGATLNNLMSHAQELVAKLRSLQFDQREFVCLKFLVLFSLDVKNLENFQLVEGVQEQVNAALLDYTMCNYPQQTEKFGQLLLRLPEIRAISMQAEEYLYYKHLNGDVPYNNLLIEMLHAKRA

[7] = target: Steroidogenic factor 1 (Homo sapiens) (UniProt Q13285); assay: inverse agonism at SF1 nuclear receptor – cell-based, luminescence, high throughput, counter-screen for LRH-1 inverse agonist project (AID 651614; in the data active = inhibition above about 44%;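 also: cells cotransfected with StAR promoter reporter and SF1 expression vector; 0% = vehicle on cells with receptor and 100% = vehicle on cells lacking receptor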); details: cell-based SF1 luciferase reporter, at 3.6 µM, stronger effect = higher value
Steroidogenic factor 1 (Homo sapiens), sequence (Q13285 whole entry, looked up, the tested form may be a part): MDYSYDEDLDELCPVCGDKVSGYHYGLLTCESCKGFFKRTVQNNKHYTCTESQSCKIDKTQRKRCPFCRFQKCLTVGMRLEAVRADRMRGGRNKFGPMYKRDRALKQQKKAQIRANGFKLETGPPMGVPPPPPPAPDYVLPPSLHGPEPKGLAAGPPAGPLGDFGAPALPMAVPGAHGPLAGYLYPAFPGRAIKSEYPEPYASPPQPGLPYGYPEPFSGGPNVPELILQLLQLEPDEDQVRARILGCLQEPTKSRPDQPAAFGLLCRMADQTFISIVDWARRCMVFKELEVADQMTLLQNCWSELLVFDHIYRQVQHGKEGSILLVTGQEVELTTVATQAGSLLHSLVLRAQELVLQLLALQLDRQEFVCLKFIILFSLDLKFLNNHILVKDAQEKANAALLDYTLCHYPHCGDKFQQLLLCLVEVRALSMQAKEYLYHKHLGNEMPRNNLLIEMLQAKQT

[8] = compounds suppressing VP16-driven luciferase signal – cell-based, luminescence, high throughput, counter-screen for LRH-1 inverse agonist project (AID 651615; in the data active = inhibition above about 33%); details: Gal4-VP16 luciferase reporter cells, at 3.6 µM, stronger effect = higher value
[9] = test system: transactivating tegument protein VP16 (Human herpesvirus 1); assay: compounds suppressing VP16-driven luciferase signal – cell-based, luminescence, single concentration, counter-screen for SRC2 inhibitor project (AID 652007; in the data active = inhibition above about 36%); details: cell-based VP16 transactivation luciferase reporter, at 8.9 µM, stronger effect = higher value
[10] = target: Nuclear receptor coactivator 2 (Homo sapiens) (UniProt Q15596); assay: inhibition of GAL4-SRC2 driven luciferase expression – cell-based, luminescence, HEK293, triplicate, confirmation (AID 652008;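 active = mean inhibition above 46.5%, the solvent-only control mean plus 3 SD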;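 also: 0% = DMSO-treated cells and 100% = Gossypol at 36 µM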); details: HEK293 GAL4-SRC2 luciferase reporter, at 8.9 µM, stronger effect = higher value
Nuclear receptor coactivator 2 (Homo sapiens), sequence (Q15596 whole entry, looked up, the tested form may be a part): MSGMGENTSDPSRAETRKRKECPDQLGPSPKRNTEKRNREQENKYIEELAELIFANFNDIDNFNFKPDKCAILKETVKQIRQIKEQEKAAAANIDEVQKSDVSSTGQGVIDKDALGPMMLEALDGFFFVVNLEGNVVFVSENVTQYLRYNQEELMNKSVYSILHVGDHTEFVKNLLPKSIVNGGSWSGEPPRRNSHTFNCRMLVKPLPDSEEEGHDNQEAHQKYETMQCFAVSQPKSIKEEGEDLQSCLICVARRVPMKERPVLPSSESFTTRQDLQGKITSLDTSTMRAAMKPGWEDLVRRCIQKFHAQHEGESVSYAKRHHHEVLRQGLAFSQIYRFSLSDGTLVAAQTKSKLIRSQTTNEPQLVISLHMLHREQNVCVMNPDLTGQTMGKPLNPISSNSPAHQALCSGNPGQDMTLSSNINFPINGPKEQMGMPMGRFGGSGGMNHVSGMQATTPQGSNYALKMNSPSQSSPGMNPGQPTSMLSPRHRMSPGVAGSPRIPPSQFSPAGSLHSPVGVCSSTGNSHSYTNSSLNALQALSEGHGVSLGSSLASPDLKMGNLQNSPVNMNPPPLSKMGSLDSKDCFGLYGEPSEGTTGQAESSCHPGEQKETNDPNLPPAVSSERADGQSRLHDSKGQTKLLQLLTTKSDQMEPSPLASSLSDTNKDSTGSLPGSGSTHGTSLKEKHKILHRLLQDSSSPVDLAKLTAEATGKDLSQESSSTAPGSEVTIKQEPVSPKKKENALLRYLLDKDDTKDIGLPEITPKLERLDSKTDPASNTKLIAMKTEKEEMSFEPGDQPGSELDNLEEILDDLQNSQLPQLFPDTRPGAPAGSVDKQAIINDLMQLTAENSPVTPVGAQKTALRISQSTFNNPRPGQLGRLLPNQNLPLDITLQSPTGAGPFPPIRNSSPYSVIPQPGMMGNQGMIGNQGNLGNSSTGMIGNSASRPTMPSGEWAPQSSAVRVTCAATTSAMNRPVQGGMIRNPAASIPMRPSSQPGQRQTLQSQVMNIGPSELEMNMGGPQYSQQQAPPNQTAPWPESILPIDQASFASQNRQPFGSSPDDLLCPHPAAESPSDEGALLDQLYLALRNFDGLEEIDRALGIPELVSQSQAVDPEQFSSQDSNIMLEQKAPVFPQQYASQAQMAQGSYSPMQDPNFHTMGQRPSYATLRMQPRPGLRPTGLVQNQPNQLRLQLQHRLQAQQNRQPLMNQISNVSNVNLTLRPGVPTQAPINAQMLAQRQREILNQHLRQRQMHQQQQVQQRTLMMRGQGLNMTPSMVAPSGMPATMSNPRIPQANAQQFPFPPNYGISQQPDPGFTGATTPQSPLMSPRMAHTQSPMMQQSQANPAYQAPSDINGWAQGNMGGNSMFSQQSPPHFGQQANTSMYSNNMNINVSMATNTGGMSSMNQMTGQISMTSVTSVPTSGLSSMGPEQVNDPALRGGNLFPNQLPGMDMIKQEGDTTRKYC

SMILES	inhibition [1]	inhibition [2]	inhibition [3]	inhibition [4]	inhibition [5]	inhibition [6]	inhibition [7]	inhibition [8]	inhibition [9]	inhibition [10]
Cc1nn(-c2nc3ccccc3[nH]2)c(=O)c2ccccc12	72.3% (active)	65% (active)	47.4% (active)	68.3% (active)	69.2% (active)	63.9% (active)	78.8% (active)	59.3% (active)	82.9% (active)	89.3% (active)
O=C(NN=Cc1c(O)ccc2ccccc12)c1ccncc1	77% (active)	70.6% (active)	65.6% (active)	65.3% (active)	87.4% (active)	104% (active)	89.8% (active)	77.4% (active)	-16.9%	38%
Cc1nc2c(O)c3c(c(O)c2nc1C)C1C=CC3CC1	96.9% (active)	93.2% (active)	88.9% (active)	92.6% (active)	91.8% (active)	107% (active)	96.3% (active)	98.5% (active)	75% (active)	79.4% (active)
S=C(Nc1ccccc1)Nc1ccc(OCc2ccc(Cl)cc2Cl)cc1	46.7% (active)	25.4%	43.6%	24.4%	63.4% (active)	72.3% (active)	59.5% (active)	39.4% (active)	83.7% (active)	93.9% (active)
Cc1ccc(C#N)c(SCc2nnc(-c3ccc(Cl)cc3)o2)n1	67.8% (active)	54.9% (active)	30.4%	28.1% (active)	30.7% (active)	-14.8%	21.1%	7.27%	59.4% (active)	85.4% (active)
COc1ccc(CNC(=O)c2cccc3c(-c4cccc(C(N)=O)c4)coc23)cc1OC	30.4%	52% (active)	3.09%	50.2% (active)	62.9% (active)	69.7% (active)	68.7% (active)	73.6% (active)	34.4%	37.8%
CC(C)(C)C(=O)/C(=C/c1ccc(Cl)cc1)n1cncn1	73.4% (active)	64.5% (active)	40.2%	59.1% (active)	78.4% (active)	70.4% (active)	77% (active)	78.9% (active)	51.1% (active)	79.7% (active)
Cc1cc(C)c2c(N)c(C(=O)Nc3ncc(C)s3)sc2n1	49.7% (active)	34.4% (active)	-42.2%	24.3%	36.9% (active)	14.3%	55.7% (active)	4.69%	55.6% (active)	77.2% (active)
O=C(NCc1cccnc1)/C(=C/c1ccc(-c2ccc(Cl)cc2)o1)S(=O)(=O)c1ccccc1	76.5% (active)	62.8% (active)	48.1% (active)	47% (active)	47.5% (active)	79.5% (active)	78.1% (active)	77.2% (active)	70.2% (active)	50.4% (active)
COC1=CC(=O)c2nc(Cl)ccc2C1=O	67.8% (active)	55.1% (active)	-9.24%	60.7% (active)	56.2% (active)	65.1% (active)	70% (active)	72.2% (active)	24.5%	89.5% (active)
Cc1cc(C(=O)CN2C(=O)c3ccccc3S2(=O)=O)c(C)n1CC1CCCO1 (stereo not given)	82.9% (active)	62.8% (active)	77.7% (active)	60% (active)	78.1% (active)	81% (active)	80.4% (active)	68.2% (active)	63.7% (active)	93.7% (active)
Cc1cc(C)c2sc(NNC(=O)c3ccc(S(=O)(=O)N4CCc5ccccc5C4)cc3)nc2c1	46.6% (active)	41.1% (active)	50% (active)	46.6% (active)	68.6% (active)	89.6% (active)	66.8% (active)	66.6% (active)	-4.24%	29.3%
O=S(=O)(c1ccc(NC(=S)NCc2cccnc2)cc1)N1CCCCC1	91% (active)	72.3% (active)	77.6% (active)	65.2% (active)	90.8% (active)	102% (active)	96.3% (active)	88.6% (active)	12.3%	50.2% (active)
CC(C)(C)C(=O)Nc1ccc(NC(=O)c2ccco2)nc1	69.9% (active)	64.1% (active)	39.4%	39.8% (active)	56.1% (active)	15.6%	59.4% (active)	36.7% (active)	72.7% (active)	92.8% (active)

Source: PubChem BioAssay
